From PubChem
A selection: hits, their analogues and other compounds. The true share with any hit is near 15%.
DT40 TDP1 no CPT: qHTS for Inhibitors of human tyrosyl-DNA phosphodiesterase 1 (TDP1): qHTS in cells in absence of CPT. DT40 Tdp1-/- hTDP1 cells, no CPT, ATP luminescence, 48 h. Potency, µM (titrated, usually from 46.2 µM), without a hit: at the top dose activity change, negative = growth inhibition, hits mostly inhibitors. actives 15% (n = 420,000). AID 686978, 2013; also: nearly all actives have a fitted effect of over 55% in size
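DT40 Tdp1-/-;hTDP1 cells, no CPT (DMSO vehicle only), 400 cells/well; compounds pin-transferred; ≥48 hr, 37 °C; CellTiter-Glo 30 min RT dark, luminescence read.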
12-LOX inh: Primary qHTS assay for inhibitors of human arachidonate 12S-lipoxygenase (ALOX12): Round 2. Polyunsaturated fatty acid lipoxygenase ALOX12 (Homo sapiens), P18054. purified 12hLO, xylenol orange hydroperoxide absorbance. Potency, µM (doses to about 108 µM), for inactives: at the highest dose activity change, negative = inhibition, usual class: inhibitors. actives 1.1% (n = 580,000). AID 1671190, 2021
Target sequence (P18054 whole entry, looked up): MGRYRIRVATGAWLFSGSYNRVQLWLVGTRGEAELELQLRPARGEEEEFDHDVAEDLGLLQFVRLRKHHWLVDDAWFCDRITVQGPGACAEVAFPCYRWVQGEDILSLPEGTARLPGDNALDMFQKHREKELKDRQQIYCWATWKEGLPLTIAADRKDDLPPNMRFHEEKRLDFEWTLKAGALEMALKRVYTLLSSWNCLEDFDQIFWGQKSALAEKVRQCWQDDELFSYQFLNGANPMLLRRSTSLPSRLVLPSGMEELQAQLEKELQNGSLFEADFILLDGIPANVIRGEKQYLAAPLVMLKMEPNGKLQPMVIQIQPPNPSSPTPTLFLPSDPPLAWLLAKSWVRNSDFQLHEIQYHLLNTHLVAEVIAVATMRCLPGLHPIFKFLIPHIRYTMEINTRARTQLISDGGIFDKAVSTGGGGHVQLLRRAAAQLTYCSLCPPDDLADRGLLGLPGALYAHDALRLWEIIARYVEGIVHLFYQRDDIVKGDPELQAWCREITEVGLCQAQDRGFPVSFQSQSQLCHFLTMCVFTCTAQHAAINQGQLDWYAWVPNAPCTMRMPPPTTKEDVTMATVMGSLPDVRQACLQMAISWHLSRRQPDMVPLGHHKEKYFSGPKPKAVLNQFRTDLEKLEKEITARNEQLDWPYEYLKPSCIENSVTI
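Hydroperoxide product was detected by ferrous iron/xylenol orange as the 573 to 405 nm absorbance ratio. Arachidonic acid at 40 uM (final) was turned over for 30 min at room temperature by 150 nM human 12hLO, pH 7.0 Hepes buffer, after 15 min compound preincubation.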
RORgamma inh: qHTS for inhibitors of ROR gamma transcriptional activity; Nuclear receptor ROR-gamma (Mus musculus), P51450; Drosophila S2 Gal4-RORgamma UAS-luciferase reporter, 20 h; Potency, µM (series often up to 53.6 µM), without a hit: at the highest dose activity change, negative = inhibition, hits mostly inhibitors; actives 5.4% (n = 310,000); AID 2551, 2010; also: nearly all actives have a fitted effect of over 60% in size
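Stably transfected Drosophila Schneider cells are the test system, with ROR gamma fused to Gal4 and luciferase under UAS control; luminescence is read after 20 hr of 700 uM copper sulfate induction at ambient temperature.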
DT40 TDP1 CPT: qHTS for Inhibitors of human tyrosyl-DNA phosphodiesterase 1 (TDP1): qHTS in cells in presence of CPT | chicken DT40 Tdp1-/-;hTDP1 cells + 20 nM CPT, ATP luminescence, 48 h | Potency, µM (highest dose often 46.2 µM), inactives show at the highest dose activity change, negative = growth inhibition, hits mostly inhibitors | actives 12% (n = 420,000); also: nearly all actives have a fitted effect of over 55% in size
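Cell growth measured by CellTiter-Glo luminescence after a minimum 48 h, 37 C compound exposure with 20 nM CPT in Tdp1-knockout DT40 cells stably expressing hTDP1, seeded 400/well; qHTS titration format.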
ELG1 repair inh: qHTS screen for small molecules that inhibit ELG1-dependent DNA repair in human embryonic kidney (HEK293T) cells expressing luciferase-tagged ELG1 | HEK293T ELG1-luciferase reporter, luminescence, 16 h; DNA damage induced by 5-fluorouridine | Potency, µM (top dose mostly 46.1 µM), for inactives: at the highest dose activity change, negative = inhibition, most hits filed as inhibitors | actives 2.3% (n = 330,000); also: nearly all actives have a fitted effect of over 55% in size
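5-Fluorouridine DNA damage + compound/DMSO, 2,000 cells/well, 16 h, 37 °C/5% CO2. ONE-Glo, 30 min RT, luminescence. Readout = decrease in reporter signal.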
Gal4-VP16 FLuc: VP16 counterscreen qHTS for inhibitors of ROR gamma transcriptional activity; Drosophila S2 Gal4-VP16 UAS-luciferase, luminescence, 20 h; Potency, µM (top dose mostly 53.6 µM), without a hit: at the highest dose activity, negative = inhibition, actives largely listed as inhibitors; actives 3.5% (n = 310,000); AID 2546, 2010;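 also: Gal4-VP16 expression switched on by copper sulfate through the metallothionein promoter; nearly all actives have a fitted effect of over 50% in size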
Numbers without * were called inactive; ! = a repeat was not active. Calls follow the shape of the dose curve; as a rule, active = well fitted curve in the direction sought with a large enough effect; inconclusive = small, poorly fitted or top-dose-only effect, or another doubt; inactive = no such curve, though single readings can be large; an effect the other way counts as inactive or inconclusive. % is scaled to controls: 0 for no effect and ±100 for the full control effect; potency is read from the fitted curve at half-maximal effect.

Results for CCCOc1ccc(-c2c(C(=O)N/N=C/c3ccncc3)nnn2-c2nonc2N)cc1 ?
DT40 TDP1 no CPT: 22.0%; 12-LOX inh: 12.8%; RORgamma inh: -5.8%; DT40 TDP1 CPT: 1.6%; ELG1 repair inh: 19.5%; Gal4-VP16 FLuc: -11.5%

What do the screens show for `COc1cc(C(CCN2CCCC2)c2c(OC)cc(OC)c3c(-c4ccccc4)cc(=O)oc23)cc(OC)c1OC` (stereo not drawn)?
DT40 TDP1 no CPT: 20.6µM*; 12-LOX inh: -2.8%; RORgamma inh: inconclusive; DT40 TDP1 CPT: 16.4µM*; ELG1 repair inh: 5.9%; Gal4-VP16 FLuc: inconclusive

How did CCC(=O)OC1(C)C(=O)C2=COC(c3ccc(OC)cc3)=CC2=C(Br)C1=O (stereo not drawn) do in these assays?
DT40 TDP1 no CPT: -23.3%; 12-LOX inh: 50.1µM*; RORgamma inh: -6.6%; DT40 TDP1 CPT: 13.6%; ELG1 repair inh: inconclusive; Gal4-VP16 FLuc: -5.0%

Results for Cc1cc(C)c2c(=O)n(CC(=O)Nc3cccc(F)c3)sc2n1 ?
DT40 TDP1 no CPT: 2.31µM*; 12-LOX inh: inconclusive; RORgamma inh: inconclusive; DT40 TDP1 CPT: 2.31µM*; ELG1 repair inh: inconclusive; Gal4-VP16 FLuc: inconclusive

Results for CCOc1cc(-c2noc(-c3ccncc3)n2)cc(Br)c1OC ?
DT40 TDP1 no CPT: 16.4µM*; 12-LOX inh: -22.2%; RORgamma inh: inconclusive; DT40 TDP1 CPT: inconclusive; ELG1 repair inh: 11.2%; Gal4-VP16 FLuc: 0.2%

What do the screens show for `Cc1cc2c3c(c1)C1(C(=O)N3C(C)(C)CC2C)C(C#N)=C(N)Oc2cc(O)ccc21` (stereo not drawn)?
DT40 TDP1 no CPT: 25.1µM*; 12-LOX inh: inconclusive; RORgamma inh: -15.6%; DT40 TDP1 CPT: -13.4%; ELG1 repair inh: -9.7%; Gal4-VP16 FLuc: -7.8%

Results for CCSc1ncc(Cl)c(C(=O)Nc2sc3c(c2C(=O)NCCCOC)CCCC3)n1 ?
DT40 TDP1 no CPT: inconclusive; 12-LOX inh: 7.3%; DT40 TDP1 CPT: inconclusive

How did COc1ccc(OCC(=O)NCc2ccc(Cl)cc2)cc1 do in these assays?
DT40 TDP1 no CPT: 0.4%; 12-LOX inh: -1.9%; RORgamma inh: 1.9%; DT40 TDP1 CPT: -4.6%; ELG1 repair inh: -1.4%; Gal4-VP16 FLuc: 1.4%

How did CC(OC(=O)c1ccc(NC(=O)CC#N)cc1)C(=O)Nc1ccc(Oc2ccccc2)cc1 (stereo not drawn) do in these assays?
12-LOX inh: -11.8%; RORgamma inh: -16.0%; ELG1 repair inh: -1.2%; Gal4-VP16 FLuc: 2.3%

Results for Fc1ccc(-c2nc3ccncc3[nH]2)cc1 ?
DT40 TDP1 no CPT: -13.8%; 12-LOX inh: 7.4%; RORgamma inh: 34.9%; DT40 TDP1 CPT: -22.5%; ELG1 repair inh: inconclusive; Gal4-VP16 FLuc: 10.9%

How did CCOc1cc2[nH]c(=S)n(CCCN(CC)CC)c(=O)c2cc1OCC do in these assays?
DT40 TDP1 no CPT: -22.6%; 12-LOX inh: -11.9%; RORgamma inh: -39.7%; DT40 TDP1 CPT: -18.5%; ELG1 repair inh: 1.1%; Gal4-VP16 FLuc: -12.7%

Results for COC(=O)c1ccc2c(c1)N(Cc1ccc(F)cc1Cl)C(=O)c1ccccc1S2(=O)=O ?
12-LOX inh: -1.4%

What do the screens show for `CC(/C=C/C=C/c1ccccc1)=N\NC(=O)c1cccnc1`?
DT40 TDP1 no CPT: inconclusive; 12-LOX inh: 21.5%; RORgamma inh: 2.82µM*; DT40 TDP1 CPT: -9.4%; ELG1 repair inh: inconclusive; Gal4-VP16 FLuc: 3.16µM*

Results for S=C(NCc1ccccc1)N/N=C/c1cccnc1 ?
12-LOX inh: 6.8%

How did CCOC(=O)C1CCCN(C(=O)C2CCN(c3nnc(C)c4c(C)n(-c5ccccc5)nc34)CC2)C1 (stereo not drawn) do in these assays?
DT40 TDP1 no CPT: inconclusive; 12-LOX inh: -18.4%; DT40 TDP1 CPT: inconclusive

How did Cc1cc(C(=O)N2C[C@@H](CO)[C@H](c3ccccn3)C2)ccn1 do in these assays?
12-LOX inh: 3.8%

How did Nc1ccc(Cc2ccc(N)c(O)c2)cc1O do in these assays?
DT40 TDP1 no CPT: inconclusive; 12-LOX inh: inconclusive; RORgamma inh: -27.3%; DT40 TDP1 CPT: 23.1µM*; ELG1 repair inh: 9.2µM*; Gal4-VP16 FLuc: 1.6%
